# Measured values: PubChem BioAssay AID2717 (Broad Institute, 2010)
# About 3,200 (1.1%) of roughly 300,000 compounds were called active. Only a selection was taken, and actives are over-represented in it overall. Unmarked numbers belong to inactive results. Rule as the data show it: active = inhibition above about 75%; inconclusive = no clear call, values can overlap the other calls; inactive = below that; tested in HMLE shEcad cells.
# Assay: growth suppression of cancer stem-like cells – cell-based, luminescence, primary screen (AID 2717)
# Conditions: cancer stem cell-like cells viability, at 7.5 µM, active compounds read high
row,Compound,inhibition
1,COc1ccc(C(=O)COC(=O)C(O)c2ccccc2)c(OC)c1 (centres undefined),3.81%
2,CC1(C)CC(=O)c2ccc(O)cc2O1,2.93%
3,CN1C(=O)[C@H]2[C@@H](/C=C/c3ccccc3)N3C(=O)CN(Cc4ccc(-c5ccccc5)cc4)C(=O)[C@@]3(C)[C@H]2C1=O,-4%
4,Cc1nnsc1C(=O)Nc1cccc(Cl)c1C,4.62%
5,C=CCC[C@@H](Cc1ccc(F)cc1)C(=O)OC[C@@H](C)NC(=O)[C@H](CC=C)CC(=O)N(CCO)Cc1ccccc1,-1.95%
6,C[C@H](NS(=O)(=O)c1ccc(Cl)cc1)C(=O)OCC(=O)N1CCOCC1,17.5%
7,O=C(CSc1nccn1-c1cccc(F)c1)NC1CCCC1,-0.605%
8,CC(=O)Nc1ccc(C(=O)NNC(=O)CCCCC(=O)NNC(=O)c2ccc(NC(C)=O)cc2)cc1,0.726%
9,COc1cc(SC#N)ccc1N=Cc1c(C)[nH]n(-c2ccc(C)cc2)c1=O,84.4% (active)
10,Cc1ccsc1C(=O)OCC(=O)NCCc1ccccc1,12.1%
11,O=C(Cn1cnc2ccccc2c1=O)NNC(=O)c1ccccc1F,-14%
12,O=C(CN1C(=O)NC2(CCOc3ccccc32)C1=O)Nc1cccc([N+](=O)[O-])c1 (centres undefined),0.94%
13,CC(C)CN(Cc1c(O)ccc2c(=O)c(-c3ccccc3)coc12)CC(C)C,-0.974%
14,CCOC(=O)c1cnc(-n2nc(C)cc2C)nc1NNc1cc(C)nc(-c2ccccc2)n1,101% (active)
15,Cc1cccc(OCC(=O)NCC(=O)N/N=C/c2ccc(N(C)C)cc2)c1,4.13%
16,Cc1ccc(NC(=O)c2cccc(S(=O)(=O)N3CCCc4ccccc43)c2)nc1,0.233%
17,CC(NC(=O)c1ccc(N2CCNCC2)c([N+](=O)[O-])c1)C12CC3CC(CC(C3)C1)C2 (centres undefined),86.5% (active)
18,CCC(C)(C)c1ccc(Oc2ccc(NC(=O)COC(=O)C3=COCCO3)cc2)cc1,103% (active)
19,NC1=NC(=O)C(Cc2cccc(Cl)c2Cl)S1 (centres undefined),14.4%
20,Cc1ccc(CC(=O)Nc2ccc(S(=O)(=O)N3CCOCC3)cc2)cc1C,6.62%
21,O=C(Cc1cccc2ccccc12)NNC(=O)Nc1ccc(Cl)cc1,8.44%
22,Cc1ccc(SCc2c(C(=O)N/N=C/c3cccnc3)nnn2-c2nonc2N)cc1,1.7%
23,O=C(COC(=O)c1ccc([N+](=O)[O-])o1)NC12CC3CC(CC(C3)C1)C2,-15.4%

row,Compound,inhibition
1,O=C(CCNC(=O)c1ccc(Br)cc1)NCC(c1ccco1)N1CCCCC1 (centres undefined),-10.9%
2,COc1ccc(-c2csc3nc(-c4ccccc4F)oc(=O)c23)cc1OC,98.7% (active)
3,COc1ccc(/C=C/C(=O)c2ccc(NS(=O)(=O)c3ccc(C)cc3)cc2)cc1O,99.8% (active)
4,CCC1CCCCN1C(=S)NC(=O)c1ccco1 (centres undefined),7.21%
5,COc1ccc(C#Cc2c(-c3ccc(OC)cc3)oc3ccc(-c4ccc5c(c4)OCO5)cc23)cc1,-6.59%
6,Cc1ccc(CSc2nc(-c3ccccc3)c(C#N)c(=O)[nH]2)cc1,27.6%
7,CC1Sc2ccc(C(=O)NCc3ccccc3Cl)cc2NC1=O (centres undefined),-22.7%
8,O=C1CC2(CCCC2)C(=O)N1CN1CCN(S(=O)(=O)c2ccc(F)cc2F)CC1,-4.63%
9,Cc1ccc(CC(=O)Nc2ccc(OC(F)F)c(Cl)c2)cc1C,33.3%
10,CCOc1ccccc1Nc1ccc2nonc2c1[N+](=O)[O-],-3.74%
11,CCCCCCc1ccc(O)cc1O,-10.2%
12,CCOC(=O)c1cnc(-n2nc(C)cc2C)nc1Nc1cccc(C(C)=O)c1,-9.8%
13,COC(=O)c1ccc(/C=C/c2c(-c3ccc(OC)cc3)sc3ccccc23)cc1,120% (active)
14,N#Cc1c(-c2ccccc2)nc(SCc2cccc(C(F)(F)F)c2)[nH]c1=O,105% (active)
15,COc1ccc(N2CCN(C(CNS(=O)(=O)c3ccc(C)cc3)c3ccccc3)CC2)cc1 (centres undefined),20.2%
16,CCOc1ccc(Br)cc1S(=O)(=O)Nc1ccc(S(=O)(=O)Nc2cc(C)on2)cc1,-12.8%
17,Cc1cccc(NC(=O)c2nc[nH]c2C(=O)NCC(=O)OCc2ccccc2)c1,-0.27%
18,CC(=O)c1sc(NC(=O)CCN2C(=O)C3CC=CCC3C2=O)nc1-c1ccccc1 (centres undefined),-4.39%
19,COc1ccc(Cl)cc1NC(=O)COC(=O)c1ccc(Br)o1,0.173%
20,Cc1cc(C)cc(NS(=O)(=O)c2ccc(F)cc2)c1,-6.47%
21,CC(C)(C)c1ccc(C(=O)NCCn2c(N)c(C#N)c3nc4ccccc4nc32)cc1,35.6%
22,O=C(/C=C/c1ccc2c(c1)OCCO2)c1ccc(O)cc1,19.1%
23,O=C(NCCN1CCOCC1)c1ccc(/C=C2\Sc3ccccc3N(Cc3ccc(F)cc3)C2=O)cc1,33.7%

row,Compound,inhibition
1,O=C(NCC#CCSc1nnc(-c2cccc3ccccc23)o1)c1cccs1,44.4%
2,COc1ccc(-c2sc3ccccc3c2-c2ccc(OCCN3CCOCC3)cc2)cc1,136% (active)
3,CC(C)(C)OC(=O)C[C@@H]1C/C=C\C[C@@H](CC(=O)NCCO)C(=O)N[C@H](Cc2c[nH]c3ccccc23)COC1=O,-11.3%
4,COc1ccccc1C(=O)NCC(=O)OCC(=O)NNC(=O)c1ccc(Br)cc1,-1.35%
5,COc1ccc(-c2sc3ccc(OC)cc3c2C#Cc2ccccn2)cc1,111% (active)
6,C[C@H](CO)N1C[C@H](C)[C@@H](CN(C)S(=O)(=O)c2ccc(F)cc2)Oc2c(NC(=O)Nc3ccccc3)cccc2C1=O,-11.6%
7,Cc1cccc(OCC(=O)OCC(=O)Nc2ccc(Cl)cn2)c1,0.766%
8,Cc1ccc2c(c1)c1ncn(Cc3ccc(F)cc3)c(=O)c1n2C,21.8%
9,O=C(Oc1ccc(-c2nc(-c3ccccn3)no2)cc1)c1ccccc1,129% (active)
10,COc1ccc(S(=O)(=O)N(C)C[C@H]2Oc3ccc(NS(=O)(=O)c4cccs4)cc3CC(=O)N([C@H](C)CO)C[C@H]2C)cc1,-7.45%
11,CCN(C(=O)COC(=O)CCC(=O)c1cccs1)C1CCCCC1,-3.12%
12,CC[C@]1(O)CC2CN(CCc3c([nH]c4ccccc34)[C@@](C(=O)OC)(c3cc4c(cc3OC)N(C=O)[C@H]3[C@@](O)(C(=O)OC)[C@H](OC(C)=O)[C@]5(CC)C=CCN6CC[C@]43[C@@H]65)C2)C1 (some centres undefined),62.5%
13,COc1ccc(S(=O)(=O)N2CCN(C(C)C(=O)Nc3ccc(C(C)C)cc3)CC2)cc1 (centres undefined),-10.6%
14,CCN(CC)S(=O)(=O)c1ccc(N2CCOCC2)c(NC(=O)C(C)Oc2ccc(F)cc2)c1 (centres undefined),-11.2%
15,OCCNc1nc(Nc2ccc(Cl)c(Cl)c2)nc2ccccc12,102% (active)
16,O=C(NCCc1ccco1)c1ccc(OCc2cn3ccccc3n2)cc1,-8.4%
17,CSc1nc2ccc(NC(=O)c3c(F)cccc3F)cc2s1,4.73%
18,NC(=O)CC(NC(=O)Cc1cccc2ccccc12)c1ccc(NCc2cc(F)ccc2F)c([N+](=O)[O-])c1 (centres undefined),4.74%
19,O=C(Nc1cccc(S(=O)(=O)N2CCCC2)c1)c1cncc(Br)c1,-1.23%
20,Cn1nc(C(F)(F)F)c(C(=O)Nc2cccc(C(F)(F)F)c2)c1SCc1ccc(Cl)cc1,105% (active)
21,COc1cc(NC(=O)COC(=O)c2ccc([N+](=O)[O-])s2)cc(OC)c1OC,-12.6%
22,Cc1ccc(OCc2nc3ccccc3n2C)cc1,-4.74%
23,CC(C)=CCc1c(O)c(CC=C(C)C)c2occ(-c3ccc(O)cc3)c(=O)c2c1O,100% (active)

row,Compound,inhibition
1,CCOC(=O)CSC1=C(C#N)C(c2sccc2C)CC(=O)N1 (centres undefined),78.4% (active)
2,CCC(CC)C(=O)N1CCN(c2cccc(C)c2C)CC1,-11.5%
3,COC(=O)c1cc2nc(-c3ccccc3)cc(C(F)(F)F)n2n1,-6.63%
4,CN(Cc1ccccc1)C(=O)COC(=O)/C=C/c1ccc2c(c1)OCO2,-12%
5,CCCC(=O)Nc1ccc(C(=O)N/N=C/c2ccc[nH]2)cc1,110% (active)
6,C=CC[C@@H](CC(=O)N[C@@H](CO)Cc1ccccc1)C(=O)N[C@H](COC(=O)[C@H](CC=C)CC(=O)OC(C)(C)C)Cc1ccccc1,-16.7%
7,Cc1cccc(C)c1NC(=O)CNC(=O)c1ccc2c(c1)OCCO2,14.6%
8,O=C(c1cnccn1)N1CCN(S(=O)(=O)c2cccc(Cl)c2)CC1,-17.3%
9,Fc1ccccc1-c1cc2cc3c(cc2cn1)OCO3,14.4%
10,O=C(CSc1ncnc2sccc12)NC1CCS(=O)(=O)C1 (centres undefined),-16.5%
11,CCC(=O)NC(Nc1nc2ccc(C)cc2s1)(C(=O)OC)C(F)(F)F (centres undefined),6%
12,COC(=O)C1CCN(C(=O)COC(=O)c2cc(S(=O)(=O)N3CCOCC3)ccc2C)CC1,4.55%
13,Cc1cccc(-c2nc(Nc3ccc(O)cc3)c3ccccc3n2)c1,94% (active)
14,CCN(CC)CCCNC(=O)c1cc2c(=O)[nH]c3ccc(C)cc3c2s1,-3.35%
15,O=S(=O)(c1ccccc1)c1nc(-c2ccccc2)oc1NCCCN1CCOCC1,-5.33%
16,O=C1CCC/C=C/C[C@@H](CC(=O)N(CCO)Cc2ccccc2)C(=O)NC[C@H](c2ccccc2)O1,-5.63%
17,COc1ccc2c(c1)c1ncn(Cc3ccccn3)c(=O)c1n2C,-14.9%
18,Cc1ccc(C(=O)/C=C/Nc2ccc(S(=O)(=O)Nc3onc(C)c3C)cc2)cc1,6.82%
19,CCOc1ccc2nc(NC(=O)c3cc([N+](=O)[O-])ccc3N3CCOCC3)sc2c1,36.3%
20,O=C(O)CSc1c2c(nc3cc(C(=O)Nc4cccc(C(F)(F)F)c4)ccc13)CCCC2,14.3%
